Results filed as inconclusive are left out. The source made the active and inactive calls. Unless noted, the call rests on the fitted dose curve; in most records, active means well fitted curve in the direction sought with a large enough effect; inconclusive means small, poorly fitted or top-dose-only effect, or another doubt; inactive means no such curve, though single readings can be large; an effect the other way counts as inactive or inconclusive.

In assay [1] the target is T1, Hexokinase-4 (Homo sapiens) + Glucokinase regulatory protein (Homo sapiens) (UniProt P35557+Q14397). The experiment in a line: qHTS assay for inhibitors of recombinant human GCK-GKRP interaction: Diaphorase-coupled assay (AID 743205). The method, boiled down:
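A kinetic fluorescence read (Ex 525/Em 590 nm, every minute for 30 minutes) tracked resorufin from a G6PDH-diaphorase coupled GCK reaction. It contained 10 nM GST-GCK, 10 nM FLAG-GKRP, 5 mM glucose, 0.4 mM ATP in Hepes pH 7.6. Normalized to with/without-enzyme DMSO controls.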

The target in assay [2] is T1, Hexokinase-4 (Homo sapiens) + Glucokinase regulatory protein (Homo sapiens). The experiment in a line: qHTS assay for inhibitors of recombinant human GCK-GKRP interaction: ADP-Glo assay (AID 743206).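 Further: plate controls were DMSO plus enzyme for no effect and no enzyme for full effect.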 In short, it runs like this: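 GST-GCK and FLAG-GKRP (15 nM each in the dispensed mix, with 2 uM S6P) react with 0.4 mM ATP and 5 mM glucose (final) in Hepes pH 7.6 for 60 min at room temperature. ADP is measured by ADP-Glo luminescence.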

Assay [3] has the same target. Briefly: qHTS assay for inhibitors of recombinant human GCK-GKRP interaction: HTRF assay (AID 743207).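 Further: 0% = DMSO with GCK present and -100% = DMSO wells lacking GCK.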 In short, it runs like this:
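After 60 min equilibration at room temperature with anti-FLAG XL665 and anti-GST antibodies, FRET ratio (665/615 nm, excitation 320 nm) was read. Proteins: GST-GCK and FLAG-GKRP, each 5 nM, plus 2 uM S6P, pH 7.1 buffer; GCK-free wells define minimum signal.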

Assay [4] can be described thus: qHTS Assay for Identifying Gametocytocidal Compounds (AID 743244). Further: potency means the concentration at half of the fitted maximal effect.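 On max response: on the % scale 0 is the no-effect control and ±100 the full control effect; actives lower the fluorescent signal which means gametocytes are killed.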 Particulars: P. falciparum 3D7 stage III-V gametocytes, alamarBlue, 72 h; max response: stronger effect = lower value. The method, boiled down: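 In this qHTS viability screen, late-stage 3D7 gametocytes are incubated with compound for 72 h, then with alamarBlue for 24 h; reduced resorufin fluorescence marks killing.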

A short description of assay [5]: qHTS assay for measurement of the activity of small molecule inhibitors on Zika virus induced Caspase-3 activity in human iPSC derived neural progenitor cells (hNPCs) (AID 1224857). Further: % of control where 0% means no effect; nearly all actives have a fitted effect of over 65% in size. In short, it runs like this: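 In medium with heparin 2 ug/ml and cyclopamine 2 uM, hNPCs (350 cells/well) received compound for one hour and then Zika virus at 2 FFU/cell; caspase activity was measured by Caspase-Glo 3/7 luminescence 6 h post-infection.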

A short description of assay [6]: qHTS assay for measurement of the activity of small molecule inhibitors on Zika virus induced Caspase-3 activity in human astrocytoma cells (AID 1224859).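 Further: plate controls were ZIKV-infected untreated cells for no effect and uninfected cells for full effect.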 The method, boiled down: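 A cell-based luminescent caspase-3/7 assay used SNB-19 cells infected with ZIKV (2 FFU/cell) for 6 h following 1 h compound pretreatment.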
The nature of assay [7]: Natriuretic polypeptide receptor (hNpr1) antagonism - Pilot counterscreen GloSensor control cell line (AID 1347045; calls by dose curve; further: on the % scale 0 is the no-effect control and ±100 the full control effect). In short, it runs like this: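 HEK293 cGMP GloSensor cells preloaded 2 h with 2% GloSensor reagent, then compound 30 min before baseline luminescence read. Stimulated with 50 uM sodium nitroprusside, 20 min at room temperature, then read again; counterscreen for Npr1 antagonism.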

For assay [8], the target named is Atrial natriuretic peptide receptor 1 (Homo sapiens) (UniProt P16066). The experiment in a line: Natriuretic polypeptide receptor (hNpr1) antagonism - Pilot screen (AID 1347049; calls by dose curve;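 further: agonist-evoked cGMP luminescence read 20 min after hNppA addition; on the % scale 0 is the no-effect control and ±100 the full control effect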). The method, boiled down: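 Readout is cGMP-driven firefly luciferase luminescence in HEK293 cells carrying hNpr1 and a PDE5-domain GloSensor, read before and 20 min after 0.1 nM hNppA stimulation. Cells had 2% substrate reagent for 2 h and test compound for 30 min.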
Chain of Atrial natriuretic peptide receptor 1 (Homo sapiens) (P16066 whole entry, looked up): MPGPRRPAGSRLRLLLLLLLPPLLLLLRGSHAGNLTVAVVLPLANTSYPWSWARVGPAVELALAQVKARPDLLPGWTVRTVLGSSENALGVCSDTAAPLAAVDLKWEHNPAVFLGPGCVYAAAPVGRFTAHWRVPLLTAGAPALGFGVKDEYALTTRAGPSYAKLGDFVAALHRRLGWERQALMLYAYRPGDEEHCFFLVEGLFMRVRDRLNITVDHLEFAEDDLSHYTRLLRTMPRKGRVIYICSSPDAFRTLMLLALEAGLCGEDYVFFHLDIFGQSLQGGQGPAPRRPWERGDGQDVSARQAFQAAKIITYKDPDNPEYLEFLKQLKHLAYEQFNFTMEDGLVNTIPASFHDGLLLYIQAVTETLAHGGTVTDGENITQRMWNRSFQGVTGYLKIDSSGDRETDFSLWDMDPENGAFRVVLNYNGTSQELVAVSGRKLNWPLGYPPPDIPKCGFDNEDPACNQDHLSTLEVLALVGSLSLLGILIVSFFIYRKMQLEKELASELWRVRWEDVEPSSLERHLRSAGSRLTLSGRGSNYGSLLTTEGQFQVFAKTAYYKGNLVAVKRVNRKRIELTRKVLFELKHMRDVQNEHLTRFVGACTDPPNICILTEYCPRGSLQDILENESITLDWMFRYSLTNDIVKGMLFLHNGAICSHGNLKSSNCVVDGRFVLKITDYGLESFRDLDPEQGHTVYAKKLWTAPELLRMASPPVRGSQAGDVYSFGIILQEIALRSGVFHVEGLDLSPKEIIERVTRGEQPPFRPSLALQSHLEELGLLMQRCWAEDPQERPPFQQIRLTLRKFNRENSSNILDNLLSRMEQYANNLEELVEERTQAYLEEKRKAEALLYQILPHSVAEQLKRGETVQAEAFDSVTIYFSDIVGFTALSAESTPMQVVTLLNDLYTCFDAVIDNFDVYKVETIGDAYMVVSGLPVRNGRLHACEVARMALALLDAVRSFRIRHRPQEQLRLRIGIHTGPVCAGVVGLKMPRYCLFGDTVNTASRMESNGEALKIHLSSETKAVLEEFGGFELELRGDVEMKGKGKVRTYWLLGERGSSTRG

In assay [9] the target is Atrial natriuretic peptide receptor 2 (Homo sapiens) (UniProt P20594). Briefly: Natriuretic polypeptide receptor (hNpr2) antagonism - Pilot subtype selectivity assay (AID 1347050; calls by dose curve; further: on the % scale 0 is the no-effect control and ±100 the full control effect). The method, boiled down: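 Pilot selectivity screen against hNpr2: HEK293 cGMP-sensor cells are treated with LOPAC1280 compounds, then with hNppC peptide at 1 nM final. The cGMP-driven luminescence change over 20 min at room temperature is the read-out.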
Chain of Atrial natriuretic peptide receptor 2 (Homo sapiens) (P20594 whole entry, looked up): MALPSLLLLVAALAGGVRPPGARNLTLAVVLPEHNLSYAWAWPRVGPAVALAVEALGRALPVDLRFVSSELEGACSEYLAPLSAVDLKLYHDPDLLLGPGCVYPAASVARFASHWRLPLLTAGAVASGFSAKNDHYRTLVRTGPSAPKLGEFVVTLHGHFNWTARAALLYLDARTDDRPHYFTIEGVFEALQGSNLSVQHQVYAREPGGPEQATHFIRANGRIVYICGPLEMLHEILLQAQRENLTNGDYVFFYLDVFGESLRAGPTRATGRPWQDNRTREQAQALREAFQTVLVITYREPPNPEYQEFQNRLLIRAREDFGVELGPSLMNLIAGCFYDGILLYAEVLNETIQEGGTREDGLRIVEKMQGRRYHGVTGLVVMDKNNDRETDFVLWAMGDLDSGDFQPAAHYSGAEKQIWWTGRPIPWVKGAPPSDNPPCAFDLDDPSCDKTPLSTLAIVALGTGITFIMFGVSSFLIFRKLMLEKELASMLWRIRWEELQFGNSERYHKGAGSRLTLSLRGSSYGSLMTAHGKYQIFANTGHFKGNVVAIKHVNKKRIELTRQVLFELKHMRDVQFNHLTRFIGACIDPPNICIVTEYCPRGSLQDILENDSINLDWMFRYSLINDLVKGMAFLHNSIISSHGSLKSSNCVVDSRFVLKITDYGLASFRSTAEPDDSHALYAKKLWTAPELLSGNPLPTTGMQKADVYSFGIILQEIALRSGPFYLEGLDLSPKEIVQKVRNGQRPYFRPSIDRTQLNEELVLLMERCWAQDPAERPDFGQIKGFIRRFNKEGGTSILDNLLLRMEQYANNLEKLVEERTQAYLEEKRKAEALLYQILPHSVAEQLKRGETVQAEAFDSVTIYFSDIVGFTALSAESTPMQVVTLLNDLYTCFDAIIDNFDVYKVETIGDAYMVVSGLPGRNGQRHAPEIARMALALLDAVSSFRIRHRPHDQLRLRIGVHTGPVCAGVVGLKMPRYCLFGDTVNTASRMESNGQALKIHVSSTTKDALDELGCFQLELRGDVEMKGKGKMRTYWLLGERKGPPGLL

Assay [10] in a line: qHTS profiling of the MIPE4 collection as inhibitors of Plasmodium falciparum (3D7) proliferation (AID 743344; call rule not given here;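 further: scaled between DMSO vehicle wells and 0.29 µM artemisinin as full inhibition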). Particulars: P. falciparum 3D7 in erythrocytes, SYBR Green DNA fluorescence, 72 h; at 28.5 µM (top of the series). The method, boiled down: (§1)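 Erythrocytes infected with P. falciparum (0.3% parasitemia, 2.5% hematocrit) incubated with compounds 72 h at 37 C, 5% CO2. Lysis with saponin/Triton buffer containing SYBR Green I, overnight at room temperature in the dark; DNA fluorescence (485/535 nm) normalised to 0.29 uM artemisinin and DMSO.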

Assay [11] is described as follows: qHTS profiling of the MIPE4 collection as inhibitors of Plasmodium falciparum (DD2) proliferation (AID 743345; call rule not given here). Particulars: P. falciparum Dd2 in erythrocytes, SYBR Green DNA, 72 h; at 28.5 µM (top of the series). In short, it runs like this: as §1
Assay [12] is described as follows: qHTS profiling of the MIPE4 collection as inhibitors of Plasmodium falciparum (DD2) proliferation (Rep 2) (AID 743346; call rule not given here). Particulars: P. falciparum Dd2 in erythrocytes, SYBR Green DNA, 72 h; at 28.5 µM (top of the series). The method, boiled down: as §1
Assay [13] can be described thus: qHTS profiling of the MIPE4 collection as inhibitors of Plasmodium falciparum (HB3) proliferation (AID 743347; call rule not given here;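 further: plate controls were DMSO vehicle wells for no effect and artemisinin wells for full effect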). The conditions noted are these: P. falciparum HB3 in erythrocytes, SYBR Green DNA, 72 h; at 28.5 µM (top of the series). The method, boiled down: as §1

T1 sequence (P35557 whole entry, looked up): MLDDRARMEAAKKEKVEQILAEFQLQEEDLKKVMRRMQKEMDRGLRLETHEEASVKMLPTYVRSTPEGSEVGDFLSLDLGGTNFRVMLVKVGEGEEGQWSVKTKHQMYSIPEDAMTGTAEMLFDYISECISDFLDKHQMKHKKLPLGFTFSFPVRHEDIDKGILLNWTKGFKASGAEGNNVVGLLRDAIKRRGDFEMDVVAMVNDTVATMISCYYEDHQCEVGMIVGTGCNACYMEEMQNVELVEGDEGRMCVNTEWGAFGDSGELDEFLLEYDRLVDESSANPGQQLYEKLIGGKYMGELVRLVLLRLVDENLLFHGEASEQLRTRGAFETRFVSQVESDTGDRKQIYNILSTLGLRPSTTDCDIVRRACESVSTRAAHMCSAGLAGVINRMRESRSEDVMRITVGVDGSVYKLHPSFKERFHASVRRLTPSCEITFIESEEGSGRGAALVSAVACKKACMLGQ
T1 sequence (Q14397 whole entry, looked up): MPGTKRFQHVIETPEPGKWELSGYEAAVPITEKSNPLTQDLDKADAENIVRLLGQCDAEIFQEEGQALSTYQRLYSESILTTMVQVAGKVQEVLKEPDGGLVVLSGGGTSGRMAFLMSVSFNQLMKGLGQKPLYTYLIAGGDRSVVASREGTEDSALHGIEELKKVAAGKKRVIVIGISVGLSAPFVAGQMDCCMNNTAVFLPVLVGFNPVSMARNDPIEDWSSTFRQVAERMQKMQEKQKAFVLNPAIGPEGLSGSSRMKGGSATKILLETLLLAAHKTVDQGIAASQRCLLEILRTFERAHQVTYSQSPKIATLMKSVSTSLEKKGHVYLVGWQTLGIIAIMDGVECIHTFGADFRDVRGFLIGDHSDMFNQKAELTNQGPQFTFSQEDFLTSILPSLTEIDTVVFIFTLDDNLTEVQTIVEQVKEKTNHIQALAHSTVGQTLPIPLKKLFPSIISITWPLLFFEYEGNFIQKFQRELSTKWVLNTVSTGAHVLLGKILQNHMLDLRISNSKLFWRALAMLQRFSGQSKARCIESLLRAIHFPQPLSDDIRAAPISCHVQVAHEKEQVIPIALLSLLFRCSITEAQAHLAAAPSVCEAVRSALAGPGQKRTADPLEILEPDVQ

As for `Fc1ccc(CN(C2=NCCN2)c2c(Cl)cccc2Cl)cc1`, the Potency result in assay [1], in assay [2], in [3], in [5], in assay [6] and in [7] was “inactive” each time. Moreover, the Potency entry in [8] and in assay [9] was “inactive” in each case. For the same molecule, the max response in [4] is -2.54% (inactive).
For the molecule `[N-]=[N+]=Nc1ccc(C(=O)CSC[C@H](NC(=O)CC[C@H](N)C(=O)O)C(=O)NCC(=O)O)cc1`, the Potency result in assay [1], in assay [2], in assay [3], in assay [5], in [6] and in [7] was “inactive” throughout. In addition, the Potency entry in assay [8] and in assay [9] was “inactive” each time. The max response in assay [4] is 27% (inactive).
For `COc1cc(/C=C(\C#N)C(=O)c2ccc(O)c(O)c2)cc(I)c1O`, the Potency result in assay [1], in assay [2], in [5], in assay [6], in assay [7] and in assay [8] was “inactive” throughout. Moreover, in assay [9], the Potency result was “inactive”. Moreover, in [4], the max response was 9.56% (inactive).
Turning to `NC/C=C\C(=O)O`, the Potency result in [1], in [2], in assay [3], in assay [5], in assay [6] and in assay [7] was “inactive” throughout. The Potency result in assay [8] and in assay [9] was “inactive” throughout. Also, the max response in [4] is 7.58% (inactive).
With `O=c1cc(-c2ccccc2F)[nH]c2cc3c(cc12)OCO3`, the Potency entry in [1], in assay [2], in assay [3], in [5], in assay [6] and in assay [7] was “inactive” in each case. Further, the Potency result in [8] and in [9] was “inactive” each time. Also, the max response in assay [4] was 15.8% (inactive).
For the molecule `NCCNS(=O)(=O)c1cccc2c(Cl)cccc12`, the Potency result in [1], in [2], in assay [5], in [6], in [7] and in [8] was “inactive” in each case. The Potency result in assay [9] was “inactive”. In [4], the Potency is 3.16 µM (active).
Turning to `Cc1nc(N=Nc2ccc(S(=O)(=O)O)cc2S(=O)(=O)O)c(COP(=O)(O)O)c(C=O)c1O`, the Potency entry in assay [1], in assay [2], in assay [3], in [5], in assay [6] and in assay [7] was “inactive” throughout. Besides, the Potency result in [8] and in assay [9] was “inactive” in each case. In assay [4], the max response was 14.8% (inactive). In assay [10], the parasite growth, % of DMSO control was determined as 98.1%. In assay [11], the parasite growth remaining, % of DMSO control (lower = more inhibition) was 100%. For the same molecule, in assay [12], the parasite growth, % of control (lower = inhibition) is 213%. This molecule gave a growth, % of control in assay [13] of 93.6%.
As to `CC(N)=NCCCC[C@@H](N)C(=O)O`, the Potency entry in assay [1], in assay [2], in assay [5], in assay [6], in [7] and in assay [8] was “inactive” each time. Besides, in assay [9], the Potency entry is “inactive”. Also, the max response in [4] was 25.1% (inactive).
With `NCC(O)(CS(=O)(=O)O)c1ccc(Cl)cc1` (stereo unspecified), the Potency entry in [1], in assay [2], in assay [3], in assay [5], in [6] and in assay [7] was “inactive” throughout. Besides, the Potency result in assay [8] and in assay [9] was “inactive” in each case. The max response in [4] is -5.75% (inactive).
Turning to `CC(C)Cn1c(=O)n(C)c(=O)c2[nH]cnc21`, the Potency entry in [1], in assay [2], in assay [5], in assay [6], in assay [7] and in assay [8] was “inactive” each time. Moreover, the max response in assay [4] was 4.24% (inactive).
On to `CCCCOC(=O)NS(=O)(=O)c1sc(CC(C)C)cc1-c1ccc(Cn2c(CC)nc3c(C)cc(C)nc32)cc1`, for which the Potency result in [1], in assay [2], in [3], in assay [5], in assay [6] and in [7] was “inactive” each time. Also, in [9], the Potency result is “inactive”.

The record behind these values is PubChem BioAssay (NCATS).
